From the supplement of paper PMC3334620
The full ranking holds about 33,000 sequences; the median of “E-score (-0.5 to 0.5)” is about -0.013, and the highest 2% start at about 0.3. Shown is part of a subset that was picked to be rich in the highest values.

Molecular target: T1, Msn1 (UniProt P22148)
T1 sequence: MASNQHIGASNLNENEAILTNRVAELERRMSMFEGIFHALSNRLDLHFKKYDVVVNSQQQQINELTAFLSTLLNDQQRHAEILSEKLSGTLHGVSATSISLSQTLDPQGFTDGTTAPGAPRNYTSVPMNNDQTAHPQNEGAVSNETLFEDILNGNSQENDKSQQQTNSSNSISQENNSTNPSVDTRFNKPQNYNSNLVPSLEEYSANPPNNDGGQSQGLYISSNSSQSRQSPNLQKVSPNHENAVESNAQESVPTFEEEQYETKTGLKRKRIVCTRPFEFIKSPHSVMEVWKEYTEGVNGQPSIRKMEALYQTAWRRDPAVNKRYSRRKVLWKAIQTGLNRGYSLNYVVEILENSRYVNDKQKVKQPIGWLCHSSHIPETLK
Assay: PBM E-score (8-mer binding enrichment) (E-score (-0.5 to 0.5)); higher = stronger / more preferred TF binding
Conditions: protein concentration: 200 nM; construct: GST-full length
Outline: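 Bound GST-tagged yeast transcription factors, applied at about 100-200 nM to double-stranded universal all-10-mer Agilent arrays, were detected with fluorescent anti-GST. Scans were normalised with masliner. A modified Wilcoxon-Mann-Whitney statistic, the E-score, was assigned to each ungapped eight-base word pooled with its reverse complement by the Universal PBM Analysis Suite.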

| Sequence | PBM E-score |
| --- | --- |
| AGAAAACA | 0.108 |
| ATAAAGCC | -0.151 |
| AATGGACG | 0.185 |
| CTGACAAC | 0.108 |
| AGTGTCCA | 0.219 |
| AATTAGTA | 0.211 |
| ACACACCA | 0.183 |
| ATGTTTTG | 0.12 |
| GGCAAACC | -0.244 |
| TCGGACAA | 0.457 |
| ATTAGGAA | -0.00879 |
| AGGACGTC | 0.177 |
| GACGTTAC | 0.0854 |
| CTCAGGAC | 0.243 |
| AGGTCGCC | -0.164 |
| CGTACAAC | 0.093 |
| ACAAATAC | 0.328 |
| GAAATGAC | 0.216 |
| CGATGCAC | -0.295 |
| GCCCGTCA | -0.234 |
| GAAGACAA | 0.36 |
| AAAGACCT | 0.0725 |
| ATACCTAG | -0.0479 |

| Sequence | PBM E-score |
| --- | --- |
| CTGTCCCC | 0.00412 |
| ACTGAAGC | -0.0558 |
| GGGACTGA | -0.182 |
| GATTGTCA | 0.245 |
| CCCTCGAA | -0.0781 |
| TATGGAGA | 0.0848 |
| AATAATAG | -0.0638 |
| ACCAGGAA | -0.0403 |
| TACGGACA | 0.44 |
| ATGGCTGA | -0.133 |
| AACATTTA | 0.252 |
| GAGTATGC | -0.0467 |
| CAATGTCG | 0.323 |
| ATTGCCGG | -0.0182 |
| ACTTCCCT | -0.185 |
| AATGTACC | 0.311 |
| TGAACTCA | 0.0356 |
| AAAGCGAT | 0.00359 |
| AATCTGGT | 0.0578 |
| ACACCGTG | -0.05 |
| CCTGGACA | 0.417 |
| ACATTTTG | 0.34 |
| TGACAAAA | 0.402 |

| Sequence | PBM E-score |
| --- | --- |
| CTTAGACA | 0.232 |
| ACATACAC | 0.207 |
| CCCCAGCC | -0.271 |
| ATTAGCAA | 0.22 |
| ACCCTTAT | -0.0336 |
| ATGACAAA | 0.433 |
| ATAGTCTA | -0.0808 |
| AACAGACA | 0.295 |
| CACACCCC | -0.293 |
| GTCATTGA | 0.0439 |
| ATACAATC | -0.0273 |
| ATTTGCCC | 0.0584 |
| ACGTCCTG | 0.0274 |
| GACATGGC | 0.276 |
| ATCCTTGA | -0.0979 |
| ACCATAAA | 0.173 |
| ACCCGTCC | -0.0862 |
| GGAGACAA | 0.32 |
| ATGTCCGA | 0.475 |
| AAGACATA | 0.382 |
| CGACAAGA | 0.121 |
| AGTTGTGA | 0.137 |
| CACTTCCA | -0.0388 |

| Sequence | PBM E-score |
| --- | --- |
| TACAAGTA | 0.0835 |
| ATTAGTCG | 0.16 |
| CAGACAGA | 0.0672 |
| CTAAGCCC | -0.154 |
| GGATCATA | -0.0918 |
| GTGTCTGA | 0.185 |
| CAGGACGC | 0.00853 |
| CCTGATAG | -0.222 |
| GGTCTAAA | -0.0883 |
| ATGTCATA | 0.448 |
| ATAAATTA | 0.343 |
| AGGACATC | 0.477 |
| ACGGACAC | 0.344 |
| ACAGACGA | 0.153 |
| AGTACTTG | 0.147 |
| GAGACATA | 0.448 |
| AGTACAAT | 0.29 |
| CCATATCA | 0.0259 |
| CACGGCTG | -0.156 |
| AAGCTCCA | -0.219 |
